MEKK2mut PB1 HTS: MEK5 binding signal on mutant MEKK2 PB1, primary screen, biochemical, multiplex bead flow cytometry, Alexa488-MEK5 | Alexa488-MEK5 binding to MEKK2 mutant | percent response, % at 10 µM | hit rate 0.35% among 290,000; in the data active = percent response above about 24%, passing the limit was not always enough
UBC13 inh: UBC13 polyubiquitin chain formation inhibitors, primary screen, biochemical, TR-FRET, uHTS; inhibition, % at 20 µM; hit rate 0.47% among 330,000; in the data active = inhibition above about 45%, passing the limit was not always enough
Target sequence (P61088 whole entry, looked up): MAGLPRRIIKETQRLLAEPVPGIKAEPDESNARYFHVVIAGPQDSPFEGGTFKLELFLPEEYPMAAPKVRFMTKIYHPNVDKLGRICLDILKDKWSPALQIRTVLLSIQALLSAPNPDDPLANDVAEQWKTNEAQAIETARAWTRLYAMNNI
MEKK2wt PB1 HTS: modulators of MEK5 binding to wildtype MEKK2, primary screen, biochemical, multiplex bead flow cytometry, Alexa488-MEK5; binding response (% of control), % at 10 µM; AID 1531, 2009; Alexa488-MEK5 binding to MEKK2 WT; actives lie on both sides; Mitogen-activated protein kinase kinase kinase 2 (Homo sapiens), Q9Y2U5; hit rate 1.1% among 290,000; in the data active = binding response below about 67% or above about 130%
MEKK3 PB1 HTS: modulators of MEKK3-MEK5 PB1 binding, primary screen, biochemical, wildtype MEKK3, multiplex bead flow cytometry, Alexa488-MEK5 | AID 1529, 2009 | binding response (% of control), % at 10 µM | hit rate 1.4% among 290,000 | Mitogen-activated protein kinase kinase kinase 3 (Homo sapiens), Q99759 | bead-based flow cytometry, Alexa488-MEK5 binding to MEKK3; actives lie on both sides; 0 = blocked by unlabeled MEK5, 100 = vehicle;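 active = binding response more than 3 SD above or below the average of its plate-row segment, actives on both sides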;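 note: Alexa488 bead fluorescence after subtracting the streptavidin-only scavenger bead signal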
MEKK2wt confirm: modulators of MEK5 binding to wildtype MEKK2, confirmation, biochemical, single concentration, multiplex bead flow cytometry. shares compounds with MEKK3 PB1 HTS. Alexa488-MEK5 binding to MEKK2 WT; actives lie on both sides. binding response (% of control), % at 10 µM. hit rate 2.4% among 5,900. AID 1892, 2009; in the data active = binding response below about 16% or above about 210%; inactive = in between
MEKK2mut-MEK5: mutant MEKK2 PB1-MEK5 binding signal retest – biochemical, single concentration, multiplex bead flow cytometry, confirmation. hit rate 2% among 5,900. Alexa488-MEK5 binding to MEKK2 mutant. percent response, % at 10 µM. AID 1893, 2009. shares compounds with MEKK3 PB1 HTS; in the data active = percent response mostly above about 71%, no sharp cut-off; inactive = mostly below about 38%;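 note: higher means compound restores mutant binding toward wildtype level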
MEKK3 confirm: MEKK3 wild-type PB1 binding to MEK5, inhibitors, confirmation, biochemical, bead multiplex flow cytometry, single concentration, wildtype. shares compounds with MEKK3 PB1 HTS. Alexa488-MEK5 binding to MEKK3; active compounds read low. binding response (% of control), % at 10 µM. hit rate 1.8% among 5,900;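 active = binding response below 72% of control, or above a set upper limit, though filed actives all read lower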;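 note: 100% = DMSO only wells and 0% = binding blocked by excess unlabeled MEK5; lower values mean stronger disruption of MEK5 binding to MEKK3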
Active calls of the source: *; . = no result given; [ ] = remark or other dose. Sampled rows, rich in hits. Any-hit rate of the full collection: about 2.3%.

SMILES	MEKK2mut PB1 HTS	UBC13 inh	MEKK2wt PB1 HTS	MEKK3 PB1 HTS	MEKK2wt confirm	MEKK2mut-MEK5	MEKK3 confirm
CCOc1cc(N2CCOCC2)c(OCC)cc1NC(=O)CN1CCC(Cc2ccccc2)CC1	0	-4	110	149*	107	8	106
CC(=O)Nc1ccc(S(=O)(=O)NCc2ccc3c(c2)cc(C)n3C)cc1	-14	19	50*[inhibitor]	70*[inhibitor]	90	-9	97
CCOc1ccccc1NC(=S)Nn1cnnc1	9	1	103	101	.	.	.
Cc1ccc(NC(=O)CC2SC(=Nc3ccc(O)cc3)NC2=O)cc1 (centres undefined)	0	-1	115	133*	123	10	106
FC(F)(F)c1cccc(NC(=S)N(CCCN2CCCC2)Cc2cccn2Cc2ccc(Cl)cc2)c1	6	29	243*	93	259*	64	104
Brc1ccc(-c2nnc(-c3cccnc3)c3conc23)cc1	-5	11	78	80*[inhibitor]	99	1	102
O=C1/C(=C\c2ccc(-c3ccccc3Cl)o2)SC(=S)N1CC1CCCO1 (centres undefined)	-28	-99	35*[inhibitor]	60*[inhibitor]	40	-24	82
CS(=O)(=O)Nc1ccc(C2=NN(S(C)(=O)=O)C(c3ccc4nccnc4c3)C2)cc1 (centres undefined)	.	-2	.	3.0*[inhibitor]	70	-6	73
O=C(CCS(=O)(=O)Cc1ccccc1F)NCc1ccccc1Cl	0	0	102	105	.	.	.
COC(=O)C(CC(C)C)NC(=O)c1cccs1 (centres undefined)	-1	-7	108	129*	95	-3	98
COC(=O)[C@]1(C)N[C@H](CN(C)C(=O)Nc2ccc(C(F)(F)F)cc2)[C@@H]2C(=O)N(C)C(=O)[C@@H]21	.	-8	.	.	.	.	.
N/C(=N\N=C\c1ccco1)SC1CC(=O)N(c2ccc(C(=O)O)cc2)C1=O (centres undefined)	5	-18	123	135*	110	0	100
O=C(O)c1ccccc1C(=O)N1CCN(Cc2ccc3c(c2)OCO3)CC1	1	4	101	100	.	.	.
Cc1ccc(NC(=O)c2ccc3nsnc3c2)c(Cl)c1	1	9	101	102	.	.	.
CC(=O)c1cccc(N/C=C\C(=O)c2ccc(C)cc2)c1	0	.	105	135*	105	8	108
COc1ccccc1OCCNS(=O)(=O)c1ccc2oc3ccccc3c2c1	3	-6	109	138*	104	1	102
Cc1nc2c3cc(F)ccc3n(Cc3ccccc3)c2s1	-1	3	111	155*	104	7	105
Oc1ccc2ccc3[nH]cnc3c2c1	5	4	45*[inhibitor]	39*[inhibitor]	95	-3	99
O=C(CSc1n[nH]c(=O)n1Cc1ccco1)Nc1ccccc1	23	8	123	128*	69	-12	90
CCC(=O)Nc1cccc(NC(=O)c2ccc(Br)cc2)c1	1	8	107	135*	94	-12	92
CCn1c(N2CCN(S(=O)(=O)c3ccc(OC)cc3)CC2)nc2ccccc21	3	12	108	106	.	.	.
O=C(C[n+]1ccccc1)N/N=C/c1cc(Br)cc(Br)c1O	-2	-10	107	105	.	.	.
C=CCSc1nc2c(C(=O)OCC)nnn2c2ccccc12	4	.	99	103	.	.	.
COc1cc(/C=N/O)ccc1OCc1ccc(Cl)cc1	-4	8	92	96	.	.	.
Cc1cc(C)nc(NC(=NCCc2c[nH]c3ccccc23)NC(=O)Nc2ccc(Cl)cc2)n1	1	-7	111	59*[inhibitor]	106	-2	103
SMILES	MEKK2mut PB1 HTS	UBC13 inh	MEKK2wt PB1 HTS	MEKK3 PB1 HTS	MEKK2wt confirm	MEKK2mut-MEK5	MEKK3 confirm
CC(C)Cn1c(CN2CCN(C(=O)c3ccco3)CC2)nc2c1c(=O)n(C)c(=O)n2C	3	-2	125	141*	101	1	103
Cc1nc2c3cc(F)ccc3n(Cc3ccccc3F)c2s1	-1	3	109	140*	89	-16	89
CCOC(=O)C1CCN(S(=O)(=O)c2ccc(C)c(C)c2)CC1	-13	5	89	100	.	.	.
Cc1ccccc1-c1nn(-c2ccc(F)cc2F)cc1CNCCCN(C)C	23	9	140*	105	146	29	109
CN(C)CCNc1oc(COc2ccc(-c3ccccc3)cc2)nc1C#N	34	16	150*	106	141	30	107
O=C(NCCc1nnc2ccc(N3CCCCCC3)nn12)c1ccccc1F	2	-2	100	102	.	.	.
Cc1cc(C)cc(-n2ncc3c2CCCC3NC(=O)CCN2CCCC2=O)c1 (centres undefined)	5	3	106	100	.	.	.
CSc1nc(NCCCN(C)C)c2c3c(sc2n1)CN(C)CC3	30*	25	138*	100	120	34	106
Cc1ccc(S(=O)(=O)NC(=O)Nc2nnc(C)s2)cc1	-16	1	0.0*[inhibitor]	0.0*[inhibitor]	100	5	98
Cc1cccc(S(=O)(=O)c2c(N)n(-c3ccccc3)c3nc4ccccc4nc23)c1	0	8	105	138*	97	-3	107
O=C(CSc1nc2ncc(Br)cc2[nH]1)c1ccc([N+](=O)[O-])cc1	0	-14	101	132*	107	1	103
COc1ccccc1CCNC(=O)CC1C(=O)NCCN1CCCc1ccccc1 (centres undefined)	26*	3	138*	109	113	6	101
CCc1ccc(C(O)(CNCc2ccccc2)c2ccccc2)cc1 (centres undefined)	26*	13	120	111	114	9	106
COc1ccc(N=C2NC(=O)/C(=C/c3ccc(O)c(OC)c3)S2)cc1	-1	-24	107	146*	102	-1	99
CCOc1ccc(/C=C/C(=O)c2ccccc2)cc1	-6	6	94	95	.	.	.
CN(C)CCCN(C(=O)COc1ccc(Cl)cc1)c1nc2ccc(F)cc2s1	2	14	122	103	.	.	.
CC(=O)N1N=C(c2ccc(C)cc2)CC1c1ccc2c(c1)OCO2 (centres undefined)	4	3	101	98	.	.	.

Compound activity: PubChem, several laboratories
